The source of these data is PubChem BioAssay AID602179 (National Center for Advancing Translational Sciences (NCATS), 2012).

The campaign covered roughly 390,000 compounds. About 360 (0.092%) were called active. This is one part of a sample in which actives are shown more often than they occur. Calls come from the whole dose curve; as a rule, active = well fitted inhibition curve with a large enough effect; inconclusive = small, poorly fitted or top-dose-only effect; inactive = no such curve, though single readings can be large or run the other way.
Potency is the fitted concentration of half-maximal effect.

The test deals with Isocitrate dehydrogenase [NADP] cytoplasmic (Homo sapiens) (UniProt O75874). As to the kind of experiment: qHTS for Inhibitors of mutant isocitrate dehydrogenase 1 (IDH1): qHTS. Note: nearly all actives have a fitted effect of over 65% in size. The following applies: IDH1-R132H enzyme, NADPH consumption, diaphorase/resazurin fluorescence; series mostly up to 76.6 µM; activity change, negative = inhibition: at the top concentration. From the text: Unbiased genomic sequencing for 22 glioma genomes found recurrent mutation of isocitrate dehydrogenase 1 (IDH1) on chromosome 2q33-a gene encoding the cytosolic isoform of IIDH1associated with the tricarboxylic acid cycle (TCA) that catalyzes the oxidative decarboxylation of isocitrate, yielding alpha-ketoglutarate and CO2 via NADP+ to NADPH conversion. Subsequent studies confirmed the recurrent IDH mutations in up to 70% of secondary gliomas and in 10% of AML cases. […] This in effect defines IDH1 as an oncogene, and provides an extraordinary opportunity to discover chemical probes against mutant IDH1 that may translate into much needed new therapies for glioma and AML patients. […] NIH Chemical Genomics Center [NCGC] NIH Molecular Libraries Probe Centers Network [MLPCN] MLPCN Grant: DA032129 Assay Submitter (PI): Lenny Dang, Agios Pharmaceuticals
Isocitrate dehydrogenase [NADP] cytoplasmic (Homo sapiens), sequence (O75874 whole entry R132H, stated change not applied, canonical isoform): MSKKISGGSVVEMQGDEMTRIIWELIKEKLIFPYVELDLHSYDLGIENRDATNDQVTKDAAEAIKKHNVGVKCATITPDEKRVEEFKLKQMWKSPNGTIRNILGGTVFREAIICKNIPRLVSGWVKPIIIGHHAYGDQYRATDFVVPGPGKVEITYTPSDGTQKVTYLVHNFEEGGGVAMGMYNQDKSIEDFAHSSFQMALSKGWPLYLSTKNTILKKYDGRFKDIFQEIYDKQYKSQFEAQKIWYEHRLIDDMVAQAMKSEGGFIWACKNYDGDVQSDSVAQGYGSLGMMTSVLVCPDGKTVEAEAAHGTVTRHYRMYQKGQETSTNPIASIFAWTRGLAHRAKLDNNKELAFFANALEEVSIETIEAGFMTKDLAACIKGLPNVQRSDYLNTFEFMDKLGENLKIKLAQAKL
IDH1-R132H (0.5 ug/mL) was dispensed into black, solid-bottom 1536-well plates at 3 uL/well in 20 mM Tris-HCl (pH 7.5), 150 mM NaCl, 10 mM MgCl2, 4 mM beta-ME, and 0.05% protease-free BSA. Then, 23 nL of compounds or DMSO were delivered to each well using a pin tool. A pre-read was run on the Viewlux to identify fluorescent compounds (540 nm excitation filter, 598 nm emission filter, bodipy mirror and 2 second exposure). After 30 minutes of incubation with compound, 3 uL of substrate mix were dispensed (0.016 mM NADPH, 2 mM alpha-KG, 20 mM Tris-HCl (pH 7.5), 150 mM NaCl, 10 mM MgCl2, and 0.05% protease-free BSA). Plates were spun for 1 min at 1000xg and incubated at room temperature for 80 min. Then 1.5 uL of each detection reagent component for the coupling system were added (0.12 mg/mL diaphorase and 0.072 mM resazurin, each in 20 mM Tris-HCl (pH 7.5), 150 mM NaCl, 10 mM MgCl2, and 0.05% protease-free BSA ) The protein, substrate and two detection components were maintained at 4 °C throughout the screen. Additionally, the substrate and resazurin reagents were protected from light. The plates were measured on an Envision plate reader for fluorescence signal using a 540 nm excitation filter and 590 nm emission filter with 10 flashes. 1x and 0x (no-enzyme) IDH1-R132H enzyme control were used to normalize %Activity of identified inhibitors; 0x enzyme values corresponded to 100% Activity (full inhibition), while 1x IDH1-R132H enzyme values were used to normalize 0%Activity (no inhibition). Concentration-response curves were fitted to the signals arising from the resulting fluorescence. The concentration-effect curves were then classified based on curve quality (r2), response magnitude and degree of measured activity, and compounds were subsequently categorized based on their curve class. […] Keywords: isocitrate dehydrogenase, IDH1, IDH1-R132H, MLSMR, MLPCN, NIH Roadmap, qHTS, NCGC
Background: In qHTS, concentration-response curves come from the screen itself.
In the case of `COC(=O)c1sc2ncccc2c1-n1c(C)ccc1C`, the “activity change, negative = inhibition” value is -12.6% (inactive).
Same read-out and setting: for `CCOC(=O)c1ccc(NC(=O)Cn2c(=O)cc(C)c3c(C)nn(-c4cccc(F)c4)c32)cc1` the value was 2.76% (inactive).
Same read-out and setting: the result for `COc1ccc(Cl)cc1NC(=O)CCn1c(=O)c2cccn2c2ccccc21` reads 15.1% (inactive).
For `O=C(NC1CC(=O)N(c2ccc(F)cc2)C1)C1CCCCC1` (configuration not stated), the “activity change, negative = inhibition” value was 2.04% (inactive).
Same read-out and setting: for `COc1cc(OC)c(NC(=O)c2cc(S(=O)(=O)N3CCCC3)cn2C)cc1Cl` the value was -0.894% (inactive); for `CCc1ccc(C2C(C(=O)Nc3ccccc3)=C(C)Nc3c(C(=O)Nc4ccc(C)cc4)cnn32)cc1` (configuration not stated), -18.3% (inactive); for `COc1cccc(CC(=O)OCC(=O)NCc2ccc3c(c2)OCO3)c1`, -1.17% (inactive).
Same read-out and setting: for `O=C(CN1C(=O)COc2ccc(S(=O)(=O)N3CCCCCC3)cc21)N1CCN(c2cccc(C(F)(F)F)c2)CC1` the value was 0.874% (inactive); for `CCC1(C)CC(=O)c2c(ccc3oc(C(=O)Nc4ccc(C(C)=O)cc4)c(C)c23)O1` (configuration not stated), 15.7% (inactive); for `Cc1ccc(C)c(Cn2c(C)c(CNCc3ccc(F)cc3)c(C(=O)O)c2C)c1`, -3.26% (inactive).
The same measure, in the same setting: for `Cc1ccc(NC(=O)CSc2nnc3[nH]c(=O)cc(C)n23)cc1Cl` the value was -5.19% (inactive).
In the case of `Cc1cc(Cl)ccc1NC(=O)Cc1ccc(NC(=O)N2CCCCc3ccccc32)cc1`, the “activity change, negative = inhibition” value was -7.17% (inactive).
On the same count and under the same terms, the result for `CCOc1cccc(NC(=O)c2ccc(F)c(S(=O)(=O)N(CC)c3cccc(C)c3)c2)c1` reads -1.16% (inactive); that for `O=C(CCn1c(=O)c2sccc2n(Cc2ccc(F)cc2)c1=O)NCc1ccc2c(c1)OCO2`, -5.74% (inactive).
Consider `Cc1ccc(-n2ncc3c(N4CCC(C(N)=O)CC4)ncnc32)cc1`, for which the “activity change, negative = inhibition” value is -7.51% (inactive).
Still for that read-out and setting: for `Cc1cc(C)c2oc(C(=O)Nc3ccc(S(=O)(=O)N(C)c4ccccc4)cc3)cc(=O)c2c1` the value was 1.76% (inactive); for `COc1ccc(CNC(=O)CSc2nc3ccccc3nc2Cc2ccccc2)cc1`, 10.4% (inactive).
Still for that read-out and setting: the result for `O=C(CN1CCSc2ccccc21)N1CCN(c2ccccc2)CC1` reads 9.76% (inactive).
On the same count and under the same terms, the result for `O=C(C1COc2ccccc2O1)N(Cc1cccnc1)c1nc2c(F)cc(F)cc2s1` (configuration not stated) reads 0% (inactive); that for `CSc1ccc(CCNC(=O)c2ccc3c(c2)nc2n3CCOC2)cc1`, 17.1% (inactive).
Turning to `Cc1ccc(-c2nn(CCC(=O)Nc3ccc(OC(F)(F)F)cc3)c(=O)c3ccccc23)cc1`, the “activity change, negative = inhibition” value was -1.17% (inactive).
On the same count and under the same terms, for `COC(=O)c1cc(S(=O)(=O)N2CCN(c3cc(Cl)ccc3C)CC2)c[nH]1` the value was -12.5% (inactive); for `O=C(Cn1c(=O)n(-c2ccc(F)cc2)c(=O)c2sc3ccccc3c21)NC1CCCC1`, 5.77% (inactive).
For the compound `Cc1ccc(CNS(=O)(=O)c2ccc(C(=O)N(C)C)s2)cc1`, the “activity change, negative = inhibition” value was 0.733% (inactive).
Consider `COc1ccc(CNC(=O)COC(=O)C2=Cc3ccccc3OC2)cc1`, for which the Potency is 52.1 µM (active).
Take `O=C(NCCc1ccc(Cl)cc1)c1ccc2nc(CCc3ccccc3)oc2c1`: the “activity change, negative = inhibition” value was -6.32% (inactive).
For `CSc1ncc(C(=O)NCc2ccccc2Cl)c(C(F)(F)F)n1`, the “activity change, negative = inhibition” value was -6.99% (inactive).
Still for that read-out and setting: the result for `COc1ccc(S(=O)(=O)NCc2cccn2Cc2cccc(C)c2)cc1` reads -0.432% (inactive); that for `COc1ccc(CNC(=O)CCc2c(C)nn(-c3ccc(N4CCCC4)nn3)c2C)cc1`, -5.82% (inactive).
Same read-out and setting: the result for `O=C(Nc1nc2c(s1)CCCC2)c1ccccc1F` reads 5.05% (inactive).
Same read-out and setting: for `O=C(Nc1c(-c2ccc(F)cc2)nc2ccccn12)c1cccc(F)c1` the value was -3.61% (inactive); for `O=C(CSc1nnc(CNC(=O)c2ccccc2)n1-c1ccc(F)cc1)Nc1ccccc1F`, -2.52% (inactive); for `COc1ccccc1CCNC(=O)c1cccn1-c1nnc(N2CCCCC2)s1`, 13.2% (inactive).
For the compound `Cc1ccc(O)c(NC(=O)c2cc(-c3ccc(F)cc3)no2)c1`, the “activity change, negative = inhibition” value is 0% (inactive).
Turning to `NS(=O)(=O)c1ccc2nc(NC(=O)COc3ccccc3)sc2c1`, the “activity change, negative = inhibition” value was 16.5% (inactive).
Still for that read-out and setting: the result for `O=C(NCc1ccccc1)c1ccc2c(c1)nc1n2CCCCC1` reads -2.7% (inactive); that for `COc1ccccc1NC(=O)CSc1oc(-c2ccco2)nc1S(=O)(=O)c1ccc(Br)cc1`, 5.21% (inactive).
Still for that read-out and setting: for `CCOc1ccc(Nc2oc(/C=C/c3ccc(F)cc3)nc2C#N)cc1` the value was 0% (inactive); for `Cc1ccc(C(=O)N2c3ncnn3C3(CCCCC3)[C@@H]3CCCC[C@@H]32)cc1`, -7.57% (inactive).
Regarding `COC(=O)c1c(-c2ccsc2)oc2ccc(-c3cc(OC)c(OC)c(OC)c3)cc12`, the “activity change, negative = inhibition” value is 18.5% (inactive).
The same measure, in the same setting: for `Cc1ccccc1CNC(=O)CCc1cn(Cc2ccccc2C)c2ccccc12` the value was 0% (inactive); for `CCC(=O)N1CCc2cc(S(=O)(=O)NCCC(=O)Nc3cccc(C)c3C)ccc21`, 0% (inactive).
`O=C(C1CC1)N1CCc2cc(Br)cc(S(=O)(=O)N3CCN(c4ccccc4F)CC3)c21`: the “activity change, negative = inhibition” value was -11% (inactive).
For the compound `CCOC(=O)c1c(C)n(S(=O)(=O)c2ccc(C)cc2C)c2ccc(NS(=O)(=O)c3ccc(C)cc3C)cc12`, the “activity change, negative = inhibition” value was -0.772% (inactive).
`O=[N+]([O-])/C=C/c1ccc2c(ccn2Cc2ccccc2)c1`: the Potency was 20.7 µM (active).
Take `O=C(Nc1ccccc1Br)c1cc(CN2CCCC2)on1`: the “activity change, negative = inhibition” value was 18.6% (inactive).
The same measure, in the same setting: for `Cc1ccc(CCNC(=O)c2ccc3c(c2)N(Cc2cc(C)ccc2C)C(=O)c2ccccc2S3=O)cc1` (configuration not stated) the value was -5.3% (inactive).
On to `CCCN1C(=O)C(Cc2nc3ccccc3c(=O)n2-c2ccccc2)c2cc(C)ccc21` (configuration not stated), for which the “activity change, negative = inhibition” value is -1.15% (inactive).
On to `COc1cccc(NC(=O)C(=O)NCC(c2ccc3c(c2)OCO3)N2CCN(C)CC2)c1` (configuration not stated), for which the “activity change, negative = inhibition” value is 4.3% (inactive).
On the same count and under the same terms, the result for `Cc1cc(C)cc(OCC(=O)Nc2nc(-c3ccc(F)cc3)ns2)c1` reads -3.14% (inactive); that for `CCOc1cc(-c2nnc(SCC(=O)NC3CCCC3)nc2-c2ccc(OC)c(OCC)c2)ccc1OC`, -5.74% (inactive).
On the same count and under the same terms, the result for `CCCCc1nn2c(=O)cc(COC(=O)c3ccccc3NC(=O)C(C)(C)C)nc2s1` reads -4.52% (inactive).
Same read-out and setting: for `COc1ccc(N2C(=O)CSC23C(=O)N(Cc2cccc(F)c2)c2ccccc23)cc1Cl` (configuration not stated) the value was -7.21% (inactive); for `Cc1ccc(CSc2nc3cccnc3n2Cc2ccc(C(=O)NC3CC3)cc2)cc1`, 0.151% (inactive); for `CN(C)c1ccc(C(CNS(=O)(=O)c2cc(F)ccc2F)N2CCOCC2)cc1` (configuration not stated), 0% (inactive).
On to `COc1ccc(C)cc1NC(=O)COCc1cc(-c2cccs2)on1`, for which the “activity change, negative = inhibition” value was 11% (inactive).
The same measure, in the same setting: the result for `O=C(CN1C(=O)CCn2nc(-c3ccccc3)cc21)NCc1ccccc1` reads 8.18% (inactive).
